We go through 36 compounds from PubChem BioAssay (NCATS).

Results filed as inconclusive are left out. Unmarked numbers belong to inactive results. Calls of active or inactive are those of the source. The call rests on the fitted dose curve; in most records, active means well fitted inhibition curve with a large enough effect; inconclusive means small, poorly fitted or top-dose-only effect; inactive means no such curve, though single readings can be large or run the other way.
Potency means the concentration at half of the fitted maximal effect.

One experiment can be described thus: BET inhibitor-based combinations targeting novel dependencies in MECOM-rearranged (r) AML: HNT-34 cell line (AID 2202234). Further: nearly all actives have a fitted effect of over 35% in size.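 On viability (% of control): plate controls were vehicle wells for no effect and cell-free wells for full effect.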 As to conditions: HNT-34 AML viability, CellTiter-Glo luminescence, 48 h; series mostly up to 46 µM; viability (% of control): at the top concentration. In a few lines:
(§1)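 Seeding density was 500 cells/well, and drug exposure lasted 48 hr under standard culture conditions. Read-out used CellTiter-Glo reagent with a 15 min room-temperature incubation before luminescence measurement; AUC and Z-AUC summarize the normalized responses.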
For `O=C(Nc1ncc(SCCN2CCCC2)s1)[C@]1(c2ccc(S(=O)(=O)C3CC3)cc2)C[C@H]1C1CCCCC1`, the Potency was 23.5 µM (active). As to `Cc1ccc2nc(NCCN)c3ncc(C)n3c2c1`, the Potency is 8.33 µM (active).

Regarding `COc1ccc(-c2oc3ncnc(N)c3c2-c2ccc(NC(=O)Nc3cc(C(F)(F)F)ccc3F)cc2)cc1`, the Potency is 7.42 µM (active).

For the compound `O=C(NC1CC1)c1cccc(-c2ccc3c(NC(=O)C4CC4)n[nH]c3c2)c1`, the Potency was 3.32 µM (active). Turning to `COc1cc(C(=O)NC(N)=Nc2ccc(C)c(NC(=O)c3ccc(-c4ccccc4)cc3)c2)cc(OC)c1OC`, the Potency was 18.6 µM (active). For the compound `COc1ccc2c(c1)c(C1=C(c3c[nH]c4ccccc34)C(=O)NC1=O)cn2CCCN(C)C`, the Potency was 16.6 µM (active).

For `C=CCN(/C=C1\C(=O)O[C@@H](COC)[C@]2(C)C1=C(O)C(=O)C1=C2[C@@H](OC(C)=O)C[C@]2(C)C(=O)CC[C@H]12)CC=C`, the Potency was 20.9 µM (active). Regarding `CO[C@H]1/C=C/O[C@@]2(C)Oc3c(C)c(O)c4c(O)c(c5c(nc6cc(C)ccn65)c4c3C2=O)NC(=O)/C(C)=C\C=C\[C@H](C)[C@H](O)[C@@H](C)[C@@H](O)[C@@H](C)[C@H](OC(C)=O)[C@@H]1C`, the “viability (% of control)” value was 88.7%. Consider `N#Cc1ccc(-c2c(-c3ncn[nH]3)sc(N3CCOCC3)c2C#N)c(F)c1`, for which the Potency was 10.5 µM (active). Still for that read-out and setting: next, `CCN(CC)C(=S)SSC(=S)N(CC)CC`: 0.332 µM (active); `COc1cc(N2CCN(C)CC2)ccc1Nc1ncc2c(n1)N(C)c1ccccc1C(=O)N2`: 26.3 µM (active); `Cc1ccc(-n2nc(C(C)(C)C)cc2NC(=O)NCc2cc(F)ccc2Oc2ccc3c(cnn3CCO)c2)cc1`: 0.296 µM (active). As for `COc1cc(OC)cc(N2CCN(C(=O)Nc3nc4cc(F)ccc4nc3OC)CC2)c1`, the Potency was 0.833 µM (active).

The next experiment is described as follows: BET inhibitor-based combinations targeting novel dependencies in MECOM-rearranged (r) AML: UCSD-AML1 cell line (AID 2202235). Further: nearly all actives have a fitted effect of over 40% in size.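 On viability (% of control): plate controls were DMSO vehicle wells for no effect and blank wells for full effect.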 As to conditions: UCSD-AML1 AML cells viability, CellTiter-Glo, 48 h; series mostly up to 46 µM; viability (% of control): at the top concentration. Summed up: as §1
For orientation: Cellular ATP, detected with luciferase, serves as a proxy for viable cell number.
Regarding `Nc1ncc(C(=O)NC2CN(C(=O)C3CC3)C2)c2ccc(-c3cccc(F)c3)nc12`, the Potency was 23.5 µM (active).

Regarding `N#CCC1(n2cc(-c3ncnc4[nH]ccc34)cn2)CN(C2CCN(C(=O)c3ccnc(C(F)(F)F)c3F)CC2)C1`, the Potency was 3.72 µM (active). For the compound `O=C(O)C[C@H]1CCc2c1[nH]c1ccc(OCc3ccc(C4CCCC4)c(C(F)(F)F)c3)cc21`, the “viability (% of control)” value was 113%. With `CCc1ccc(N(CC(C)C)S(=O)(=O)c2ccc(OCC3CCOCC3)c(CO)c2)cc1`, the “viability (% of control)” value was 95.8%.

In the case of `Cc1ccc2nc(NCCN)c3ncc(C)n3c2c1`, the Potency is 7.42 µM (active).

As for `C=C[C@@H]1CN2CCC1C[C@H]2[C@H](O)c1ccnc2ccc(OC)cc12` (some centres undefined), the “viability (% of control)” value was 110%. As to `O=C(NC1CC1)c1cccc(-c2ccc3c(NC(=O)C4CC4)n[nH]c3c2)c1`, the Potency was 4.68 µM (active). Turning to `C[C@@]12O[C@@H](C[C@]1(O)CO)n1c3ccccc3c3c4c(c5c6ccccc6n2c5c31)CNC4=O`, the Potency was 0.118 µM (active). For the compound `Cn1cc(-c2ccc(-c3cncc(Cl)c3N3CCC4(CCNC4=O)CC3)cc2)cn1`, the “viability (% of control)” value was 97.4%.

Consider `NS(=O)(=O)Oc1ccc2c3c(c(=O)oc2c1)CCCCC3`, for which the “viability (% of control)” value is 106%.

For the compound `[O-][n+]1cccc(-c2nc3c(Cl)cccc3cc2[C@@H](Nc2ncnc3cccnc23)C(F)(F)F)c1`, the Potency was 6.61 µM (active). With `COc1cccc(-c2c(C)n(Cc3c(F)cccc3C(F)(F)F)c(=O)n(C[C@H](NCCCC(=O)O)c3ccccc3)c2=O)c1F`, the “viability (% of control)” value was 119%.

`N#Cc1ccc(-c2c(-c3ncn[nH]3)sc(N3CCOCC3)c2C#N)c(F)c1`: the Potency was 1.32 µM (active).

In the case of `CCOC(=O)N[C@@H]1CC[C@@H]2[C@@H](C1)C[C@H]1C(=O)O[C@H](C)[C@H]1[C@H]2/C=C/c1ccc(-c2cccc(F)c2)cn1`, the “viability (% of control)” value was 86.3%. In the case of `CCC(=O)N1CCOc2c(cc(-c3cc(OC)cc(OC)c3)cc2C(=O)N[C@H]2CCCN(C)C2)C1`, the Potency was 20.9 µM (active). Turning to `CCC[C@H](Nc1nc(-c2ccc(NC(=O)NCC)c(OC)c2)ncc1C)c1cccnc1`, the Potency is 0.132 µM (active).

Turning to `Nc1nc(-c2nn(Cc3ccccc3F)c3ncccc23)ncc1C1CC1`, the Potency is 14.8 µM (active). Consider `Cc1ccc(NS(=O)(=O)c2cccc(C#N)c2)c2[nH]cc(C#N)c12`, for which the Potency was 0.833 µM (active). For `COC(=O)Nc1nc2ccc(S(=O)c3ccccc3)cc2[nH]1` (centres undefined), the Potency is 7.42 µM (active). Regarding `CC(C)NC(=O)C1CCC(n2c(NC(=O)c3ccc(F)cc3)nc3ccc(CN4CCC(C(C)(C)O)CC4)cc32)CC1` (centres undefined), the “viability (% of control)” value is 87.4% [at 15.6 µM]. As to `OC1CCC(Oc2cccc3cnc(Nc4ccc5nc[nH]c5c4)nc23)CC1` (centres undefined), the Potency was 0.934 µM (active). For `CC(C)n1cc(-c2ccc3c(c2)N(C)CC3)c2c(NS(=O)(=O)c3ccn(C)n3)ccnc21`, the “viability (% of control)” value was 112%. On to `Cc1c(NC(=O)c2cc(C(N)=O)nc3cc(F)ccc23)c(C(F)(F)F)nn1Cc1ccc(C(C)(C)C)cc1`, for which the “viability (% of control)” value is 116%. For `CC(C)Oc1ccc(C(=O)N[C@H](CNC(=O)CN(C)C)Cc2ccc(-c3cn4cccc([C@H](C)O)c4n3)cc2)cc1Cl`, the Potency is 0.332 µM (active). Consider `O=C(NC[C@H](O)CO)c1ccncc1Nc1ccc(I)cc1F`, for which the Potency was 0.372 µM (active).

For the compound `COc1cc(C(C)C)c2c(c1)S(=O)(=O)N(COc1cc(=O)n3cccc(OCCN4CCCCC4)c3n1)C2=O`, the Potency is 26.3 µM (active).
